HPGD inh: blocks human HPGD enzyme activity; purified HPGD, NADH fluorescence kinetic, PGE2 substrate; Potency, µM, usual class: inhibitors; hit rate 4.3% among 150,000; AID 894; active = well fitted inhibition curve with a large enough effect, not every such curve was filed as active; inconclusive = small, poorly fitted or top-dose-only effect, or another doubt; inactive = no such curve, though single readings can be large or run the other way
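20 nM HPGD preincubated 15 min at room temperature with compound in 50 mM Tris-HCl pH 8, 0.01% Tween 20. Started with 1 mM NAD+ and 30 uM prostaglandin E2; NADH fluorescence (360/450 nm) read 5 times over 30-s intervals, last minus first.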
12-hLO inh: blocks human 12-lipoxygenase activity | purified 12-hLO, xylenol orange hydroperoxide absorbance | P18054 | hit rate 0.12% among 150,000 | Potency, µM (series often up to 57.1 µM), usual class: inhibitors; also: nearly all actives have a fitted effect of over 55% in size
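150 nM 12hLO, 25 mM Hepes pH 7.0 + 0.01% Triton X-100; cpd preinc 15 min RT; 40 uM arachidonic acid, 30 min RT; Fe-XO 30 min; A573/A405 ratio as read-out.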
IMPase Li inh: membrane-permeable IMPase blocker, potentiated with lithium. CHO-M1 cells, IP1 TR-FRET (IP-One), carbachol + lithium. Potency, µM (top dose mostly 59.4 µM), most hits filed as inhibitors. hit rate 0.35% among 210,000. AID 1457;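 also: IP1 builds up when IMPase is blocked and the TR-FRET signal falls; nearly all actives have a fitted effect of over 50% in size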
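IP1 accumulation measured by competitive TR-FRET in lysed CHO-M1 cells after 30 min compound exposure at 37C, with a small lithium addition to potentiate weak responses. Hill-equation AC50 from ratio and donor-channel data.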
NPSR antagonist: blocks cAMP signaling of the human neuropeptide S receptor; CHO-NPSR cells, cAMP TR-FRET, antagonist mode; Potency, µM (top dose mostly 38.3 µM), actives largely listed as inhibitors; hit rate 1% among 220,000; also: nearly all actives have a fitted effect of over 50% in size
IMPase inh: cell-permeable inhibitors of inositol monophosphatase (IMPase) | P97697 | CHO-M1 cells, IP1 accumulation, HTRF TR-FRET ratio | inhibition (IP1 accumulation), % at 46.1 µM | 120,000 tested, under 10 active; active = well fitted curve in the direction sought with a large enough effect in the signal ratio, not every such curve was filed as active; inconclusive = small, poorly fitted or top-dose-only effect, or a change in a side signal; inactive = no such curve, though single readings can be large or run the other way; the % refers to the signal ratio;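 also: cells stimulated with carbachol in lithium chloride buffer; higher means more IMPase inhibition seen as more IP1 and lower FRET ratio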
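Measured: the HTRF emission ratio (665/620 nm) plus the 620 nm donor channel, each fitted to the Hill equation to give AC50. Cells were CHO-M1 given compounds up to 46 uM and a 30 min carbachol stimulation at 37C.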
ALDH1A1 block: inhibitors of human aldehyde dehydrogenase 1A1; P00352; Purified ALDH1A1, NADH fluorescence, propionaldehyde substrate; Potency, µM (highest dose often 75.3 µM), most hits filed as inhibitors; hit rate 7.3% among 220,000; active = well fitted inhibition curve with a large enough effect, not every such curve was filed as active; inconclusive = small, poorly fitted or top-dose-only effect, or another doubt; inactive = no such curve, though single readings can be large or run the other way
Target sequence (P00352 whole entry, looked up): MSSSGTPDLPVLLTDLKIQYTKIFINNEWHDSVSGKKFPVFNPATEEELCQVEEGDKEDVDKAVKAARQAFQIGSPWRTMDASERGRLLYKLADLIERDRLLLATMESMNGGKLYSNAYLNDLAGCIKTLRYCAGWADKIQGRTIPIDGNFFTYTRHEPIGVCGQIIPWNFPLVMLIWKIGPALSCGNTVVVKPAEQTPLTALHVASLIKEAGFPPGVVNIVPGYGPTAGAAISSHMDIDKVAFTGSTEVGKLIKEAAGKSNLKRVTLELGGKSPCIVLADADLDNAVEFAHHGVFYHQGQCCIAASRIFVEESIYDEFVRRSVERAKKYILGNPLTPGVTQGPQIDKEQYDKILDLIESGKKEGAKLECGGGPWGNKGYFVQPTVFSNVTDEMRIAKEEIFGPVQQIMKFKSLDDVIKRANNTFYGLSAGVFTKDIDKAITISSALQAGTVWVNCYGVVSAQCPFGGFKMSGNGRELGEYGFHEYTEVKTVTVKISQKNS
Numbers stand for hits; n = inactive; u = inconclusive; x = no result shown; [ ] = dose if it differs, or a comment. Most compounds without a hit are left out; they make up all but 8.9% or so of the library. Unless noted, calls follow the shape of the dose curve; as a rule, active = well fitted curve in the direction sought with a large enough effect; inconclusive = small, poorly fitted or top-dose-only effect, or another doubt; inactive = no such curve, though single readings can be large; an effect the other way counts as inactive or inconclusive.

SMILES	HPGD inh	12-hLO inh	IMPase Li inh	NPSR antagonist	IMPase inh	ALDH1A1 block
O=C(CSc1nc2[nH]ncc2c(=O)[nH]1)c1ccccc1	x	x	n	n	x	n
Clc1ccc(CNC23CN4CN(CN(C4)C2)C3)c(Cl)c1	n	n	n	n	x	n
O=C(Nc1nnc(-c2cccs2)o1)C1CC1	x	x	n	n	x	u
COc1cc(NC(=O)CSc2nnnn2Cc2ccccc2)cc(OC)c1	x	x	n	n	x	n
Cn1nnnc1SCC(=O)Nc1c(Cl)cccc1Cl	22µM	n	n	n	n	n
CCc1nc(NCc2ccc3c(c2)OCO3)c2oc3ccccc3c2n1	n	n	n	n	n	13µM
CCCN(c1ccc(C(=O)OC)cc1)S(=O)(=O)c1ccccc1	x	x	n	n	x	n
CC(Oc1ccc2c(-c3ccccc3)cc(=O)oc2c1)C(=O)O (stereo not drawn)	u	n	n	n	n	28µM
O=C(CSC1=NNC(c2ccccn2)S1)Nc1ccc(C(F)(F)F)cc1 (stereo not drawn)	x	x	x	n	x	x
CCOc1ccc(C(=O)NC2CCN(C(=O)N3CCCC3)CC2)cc1	n	n	n	n	n	u
Cc1ccc(Nc2nc(-c3sc(NC(=O)c4ccc([N+](=O)[O-])cc4)nc3C)cs2)cc1	n	n	n	n	n	u
COc1ccc(-n2nccc2-c2nn(-c3cccc(OC)c3)c(=O)n(C)c2=O)cc1	n	n	n	u	n	n
CC(=O)NC(Cc1cccc(F)c1)C(=O)NC1CCN(C(=O)c2cccc(C)c2)CC1 (stereo not drawn)	x	x	n	n	x	n
Cn1nc(-c2ccc(N3CCCCC3)c(NC(=O)c3ccco3)c2)c2ccccc2c1=O	n	n	n	u	n	31.6µM
COC(=O)[C@@H]1C[C@@]2(O)[C@@H](O)[C@@H](O)[C@@H](O)C[C@H]2N1Cc1ccc(C(F)(F)F)cc1	n	n	n	n	x	n
Cc1oc(-c2ccccc2Cl)nc1CSCC(=O)NC1CCCC1	n	n	n	n	n	14µM
O=C(NCc1n[nH]c(=S)n1-c1cccc(Cl)c1)c1ccc(S(=O)(=O)N2CCCC2)cc1	n	n	n	n	n	4.5µM
O=C(c1noc2c1CCc1ccccc1-2)N1CCOCC1	n	n	n	n	n	n
CCCc1cc(=O)oc2cc(C)cc(OC(=O)c3ccco3)c12	n	n	n	n	n	2.2µM
O=S(=O)(c1ccc(Cl)cc1)N1c2ccccc2Oc2nc3ccccc3nc21	n	n	n	n	n	25µM
CC1CCC(C(C)C)C(OCC[N+](C)(C)C)C1 (stereo not drawn)	n	n	n	n	n	n
O=C(Oc1ccc2c(-c3ccccc3)cc(=O)oc2c1)c1cccs1	u	n	n	n	x	11µM
COC(=O)Cc1ccc(NC(=S)NCCCO)cc1	n	n	n	n	n	n
CN=C(c1ccco1)n1c(=S)nc(-c2ccco2)n(C)c1=S	u	n	n	n	n	10µM
Cc1cc(C)c(-c2csc(NC(=O)c3n[nH]c(=O)c4ccccc34)n2)c(C)c1	n	n	n	n	n	n
SMILES	HPGD inh	12-hLO inh	IMPase Li inh	NPSR antagonist	IMPase inh	ALDH1A1 block
CN(C)c1ccc(C=C2C(=O)OC(C)(C)OC2=O)cc1	x	x	n	n	x	0.79µM
O=C(NC1CCCCC1NC(=O)c1cccs1)c1cccs1 (stereo not drawn)	n	n	n	n	n	n
CCCCc1ccc(NC(=O)CN2NS(=O)(=O)c3ccccc3C2=O)cc1	n	n	n	n	n	4µM
COc1cccc(NC2=CC(=O)CC(C)(C)C2)c1	n	n	n	n	n	n
COc1ccc(S(=O)(=O)Nc2cccc(F)c2C)cc1C(=O)N1CCOCC1	x	x	n	n	x	n
CCNS(=O)(=O)c1ccc(CCC(=O)NCc2ccccc2)cc1	x	x	n	n	x	u
COc1ccc(C2C(CC(=O)O)=C(O)C(=O)N2c2ccccc2)cc1 (stereo not drawn)	n	n	n	n	n	18µM
CN(C)c1ccc(CN2CCCCC2)cc1	n	n	n	n	n	n
CCn1ncc(C2=NOC(C(=O)Nc3cnn(C45CC6CC(CC(C6)C4)C5)c3)C2)c1C (stereo not drawn)	n	n	n	n	n	n
CCOc1cc(C(=O)Nc2ccc(S(=O)(=O)Nc3cc(C)on3)cc2)cc(OCC)c1OCC	n	n	n	n	n	n
CC12CCC(C(=O)N/N=C/c3ccc(O)cc3O)(OC1=O)C2(C)C (stereo not drawn)	x	x	x	n	x	x
COc1ccc2c(c1)CCc1c(C(=O)N3CCCCCC3)noc1-2	10µM	n	n	n	n	u
N#CCCN1CCN(C2=NC(=O)/C(=C\c3cccs3)S2)CC1	x	x	n	n	x	25µM
O=C(CNC(=S)N(CCCN1CCOCC1)Cc1cccs1)N1CCOCC1	n	n	n	n	x	n
CC(C)(C)NC(=O)c1cccc2c1C(=O)c1ccccc1-2	x	x	x	n	x	x
CCOc1cc(C(=O)NCC2CCCO2)cc(OCC)c1OCC (stereo not drawn)	n	n	n	n	n	n
O=CN1CCN(C2CC(=O)N(c3ccc(Br)cc3)C2=O)CC1 (stereo not drawn)	n	n	n	n	n	u
CCOC(=O)C(Cc1ccc(OC)c([N+](=O)[O-])c1)NC(=O)CCC(=O)Nc1ccc(OC)cc1 (stereo not drawn)	x	x	n	n	x	4.47µM
COc1ccccc1NC(=O)C/C(C)=N/NC(=O)COc1c(Br)cc(Br)cc1OC	x	x	n	n	x	7.9µM
S=C(NC1CCCCC1)N1CCN(Cc2ccccc2Cl)CC1	x	x	n	n	x	u
CCOC(=O)C(C#N)C(c1cccnc1)c1c(C)[nH][nH]c1=O (stereo not drawn)	n	n	n	n	n	n
O=C(Nc1cc(Cl)ccn1)C1CCN(S(=O)(=O)c2cccs2)CC1	n	n	n	n	n	8.91µM
Cc1cccc(Cn2ccc(-c3ccc(Cl)cc3)c(C#N)c2=O)c1	n	n	n	n	n	n
CCCCNC(=O)c1cc(-c2ccc(OC)c(OC)c2)on1	n	n	n	n	n	n
O=C(Nc1nnc(COc2ccc(F)cc2)s1)c1cccs1	n	n	n	n	n	n
SMILES	HPGD inh	12-hLO inh	IMPase Li inh	NPSR antagonist	IMPase inh	ALDH1A1 block
COc1ccc(NC(=O)/C(C#N)=C/C=C/c2ccco2)cc1	n	n	n	n	x	n
Cc1ccc(-n2cc(-c3ccccc3)[nH]c2=O)cc1F	n	n	n	n	n	20µM
CCCOC(=O)c1ccc(NC(=O)CCOc2ccccc2)cc1	n	n	n	n	n	14µM
COc1cccc(N2CCN(C3CC(=O)N(c4ccc(F)c(Cl)c4)C3=O)CC2)c1 (stereo not drawn)	n	n	n	n	n	3.55µM
O=C(CSc1nc2ccccc2c(=O)[nH]1)N1CCCCC1	16µM	n	n	n	n	u
Cn1nccc1C(=O)NC(=S)Nc1sc2c(c1C#N)CCCCC2	n	n	n	n	n	u
COc1ccc(NS(=O)(=O)c2ccc(S(=O)(=O)N3CCCC3)cc2)cc1	n	n	n	n	n	1µM
